# Assay results reported in PubChem BioAssay AID687030 (Broad Institute, 2013).
# In all, about 1,400 compounds went through this assay and about 10 (0.7%) were called active. How the calls were made is not given here. Only a sample is shown. Entries with a potency or affinity are not part of this list.
# Assay: BHK-21 cell toxicity, dose response, cytotoxicity control, plate reader, cherry-pick samples (AID 687030);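 further: cells were exposed to compound for three days before reading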
# Settings: BHK-21 cells; series mostly up to 19.5 µM
row,Structure (SMILES),outcome
1,C[C@@H]1CCCCO[C@@H](CN(C)C(=O)c2ccccc2)[C@@H](C)CN([C@H](C)CO)C(=O)c2cc(NC(=O)CCC(F)(F)F)ccc2O1,inactive
2,CC1(C)CN(Cc2cccnc2)C(=O)[C@H]1CC(=O)Nc1ccc(Br)cc1,inactive
3,Cc1cc(NC(=O)Cn2c(=O)oc3ccc(Cl)cc32)no1,inactive
4,CC(C)(C)NC(=O)c1cccc(NC(=O)c2ccc3c(c2)C(=O)N(C(C)(C)C)C3=O)c1,inactive
5,COc1cc(OC)cc(C(=O)Nc2ccc3nc4n(c(=O)c3c2)CCCC4)c1,inactive
6,CN(Cc1ccc(Cl)c(Cl)c1)C(=O)C1CC(=O)N(c2ccc3c(c2)OCCO3)C1 (stereo not given),inactive
7,COc1ccc(CN2C(=O)CCC2(C)c2nnnn2Cc2ccccc2)cc1 (stereo not given),inactive
8,Cc1cc(C)c(OCCCNC2CCCC2)c(Br)c1,inactive
9,COc1cc(O)c(C(CC(=O)N2CCCC(C)C2)c2cc(OC)c(OC)c(OC)c2)c(OC)c1 (stereo not given),inactive
10,CN(C)c1ccc(CC(=O)N2CCCC(c3cc(C(=O)Nc4ccc(F)c(Cl)c4)no3)C2)cc1 (stereo not given),inactive
11,C/C=C/c1cnc2c(c1)C(=O)N([C@H](C)CO)C[C@H](C)[C@H](CN(C)S(=O)(=O)c1ccccc1)O2,inactive
12,Cc1ccc(S(=O)(=O)N2CC[C@@H]3[C@H](CO)Nc4ccc(-c5ccccc5F)cc4[C@@H]32)cc1,inactive
13,COc1ccc(-c2ccc3c(c2)[C@H]2[C@H](CCN2C(=O)CN2CCOCC2)[C@@H](CO)N3)cc1,inactive
14,Cc1ccc(CNC(=O)[C@H](C)N2C(=O)N3CCc4c([nH]c5ccccc45)[C@@]3(C)C2=O)cc1,inactive
15,C/C(=N/NC(=O)CCC(=O)Nc1cccc(Cl)c1)c1ccc(C)cc1,inactive
16,CC(C)(C)NC(=O)C(c1cccc2ccccc12)n1c(=O)c(-c2ccccc2)nc2ccccc21 (stereo not given),inactive
17,CCOc1ncccc1C(=O)OCC(=O)NCc1ccc(C(=O)OC)cc1,inactive
18,C[C@@H]1CCCCO[C@H](CN(C)C(=O)Nc2cccc3ccccc23)[C@@H](C)CN([C@@H](C)CO)C(=O)c2cc(NS(=O)(=O)c3cn(C)cn3)ccc2O1,inactive
19,CCn1c(SCc2cccc(F)c2)nnc1-c1ccncc1,inactive
20,Cc1cccc(C)c1-n1nnnc1C1(C)CCC(=O)N1Cc1cccnc1 (stereo not given),inactive
21,O=C(NCC1CCCCC1)[C@@H]1[C@@H](CO)[C@@H]2Cn3c(cccc3=O)[C@H]1N2CCc1ccccc1,inactive
22,C[C@H]1CCCCO[C@H](CN(C)C(=O)Nc2ccc(C(F)(F)F)cc2)[C@@H](C)CN([C@@H](C)CO)C(=O)c2cc(NC(=O)C3CCCCC3)ccc2O1,inactive
23,OC(c1ccccc1)C(NCc1ccccc1)c1ccccc1 (stereo not given),inactive
24,CCC(=O)Nc1ccc(NC(=O)c2oc3ccccc3c2C)cc1,inactive
25,CC1(C)CC(NC(=O)COc2ccccc2Cl)CC(C)(C)N1,inactive

row,Structure (SMILES),outcome
1,O=C(NC1CCCC1)C(C1CC1)n1c(C2CCCC2)nc2ccccc21 (stereo not given),inactive
2,CCOC(=O)c1ccc(S(=O)(=O)N2CCC(N3CCCCC3)CC2)cc1,inactive
3,CCc1ccc(NC(=O)N(CCCN2CCOCC2)Cc2cccs2)cc1,inactive
4,COc1ccc(N(C(=O)c2cccnc2)S(=O)(=O)c2ccc(OC)c(OC)c2)cc1,inactive
5,CO[C@@H]1CN(C)C(=O)c2ccc(NC(C)=O)cc2OC[C@@H](C)N(S(C)(=O)=O)C[C@H]1C,inactive
6,CCc1ccc2cc(C)cc(C)c2n1,inactive
7,COc1ccc(S(=O)(=O)Nc2ccc3c(c2)C(=O)N([C@@H](C)CO)C[C@@H](C)[C@H](CN(C)S(=O)(=O)c2ccc(Cl)cc2)O3)cc1,inactive
8,CCCn1c(-c2ccc[nH]c2=O)nc2cc(C)c(C)cc21,inactive
9,C[C@H]1CCCCO[C@@H](CN(C)C(=O)Nc2cccc3ccccc23)[C@@H](C)CN([C@@H](C)CO)C(=O)c2cc(NC(=O)Cc3ccccc3)ccc2O1,inactive
10,Cc1cccc(C(=O)N2CCC(=O)N([C@H](COCc3ccc(Cl)cc3)Cc3ccccc3)CC2)c1,inactive
11,Cc1c(C(=O)Nc2ccccc2F)sc2ncn(CC(=O)N3CCOCC3)c(=O)c12,inactive
12,Cc1nc2ccc(C(=O)NC(C)(C)C)cn2c1N(C)C(=O)CCc1ccccc1,inactive
13,O=C(Nc1ccc2ccccc2c1)C(C1CC1)n1c(=O)c(-c2cc3ccccc3[nH]2)nc2ccccc21 (stereo not given),inactive
14,COc1ccc(CCC(C)NCc2ccc(F)cc2)cc1 (stereo not given),inactive
15,CCCn1c(=N)n(CC(O)COc2ccc(C)cc2)c2ccccc21 (stereo not given),inactive
16,CCN(C(=O)COC(=O)c1cc2c(s1)CCCCC2)C1CCS(=O)(=O)C1 (stereo not given),inactive
17,Cc1cc(C)n2c(NC3CCCC3)c(-c3cccnc3)nc2n1,inactive
18,CCOC(=O)C1CCN(Cc2c(C(=O)N3CCOCC3)nc3c(C)cccn23)CC1,inactive
19,CCCCC[C@H]1CN(CCc2ccccc2)C(=O)[C@@H]1CC(=O)NCc1ccc(OC)cc1,inactive
20,CO[C@H]1CN(C)C(=O)c2cc(NC(=O)c3ccccc3F)ccc2OC[C@H](C)N(CC2CCOCC2)C[C@H]1C,inactive
21,CC(=O)N[C@@H]1CC[C@H](CCNC(=O)C2CCCC2)O[C@H]1CO,inactive
22,CC(C)NC(=O)Nc1ccc2c(c1)C(=O)N([C@@H](C)CO)C[C@H](C)[C@H](CN(C)C(=O)Nc1ccc3c(c1)OCO3)O2,inactive
23,COc1ccc(NC(=O)Nc2cccc3c2O[C@H](CN(C)S(=O)(=O)c2ccccc2)[C@H](C)CN([C@@H](C)CO)C3=O)cc1,inactive
24,COc1ccc(S(=O)(=O)N2CCCC2C(=O)NCC(=O)Nc2cccc(Cl)c2C)cc1 (stereo not given),inactive
25,O=C(NCc1ccncc1)c1cccc(NS(=O)(=O)c2ccc(F)c(F)c2)c1,inactive
